Screening data deposited in PubChem BioAssay by National Center for Advancing Translational Sciences (NCATS).
USP1-UAF1 inh = Inhibitors of USP1/UAF1: Primary Screen | Ubiquitin carboxyl-terminal hydrolase 1 (Homo sapiens), O94782 | recombinant USP1/UAF1, Ub-Rhodamine cleavage fluorescence | Potency, µM (titrated, usually from 57.1 µM), inactives show at the highest dose activity change, negative = inhibition, most hits filed as inhibitors | actives 0.23% (n = 390,000) | AID 743255, 2014; further: potency means the concentration at half of the fitted maximal effect; nearly all actives have a fitted effect of over 60% in size
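USP1/UAF1 complex (1 nM) preincubated 15 min at room temperature with compound, then Ub-Rho substrate (150 nM final) added. Kinetic fluorescence at 480/540 nm over 6 reads at 60 s intervals; 50 mM HEPES pH 7.8, 0.5 mM EDTA, 0.1 mg/ml BSA, 1 mM TCEP, 0.01% Tween-20.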
rTrxR1 inhibitor = qHTS Assay for Inhibitors of Mammalian Selenoprotein Thioredoxin Reductase 1 (TrxR1): qHTS. Thioredoxin reductase 1, cytoplasmic (Rattus norvegicus), O89049. recombinant rTrxR1, NADPH fluorescence consumption, selenite substrate. Potency, µM (series often up to 114 µM), for inactives: at the highest dose activity change, negative = inhibition, usual class: inhibitors. actives 1% (n = 390,000); further: potency means the concentration at half of the fitted maximal effect; nearly all actives have a fitted effect of over 65% in size
Target sequence (O89049 whole entry, looked up): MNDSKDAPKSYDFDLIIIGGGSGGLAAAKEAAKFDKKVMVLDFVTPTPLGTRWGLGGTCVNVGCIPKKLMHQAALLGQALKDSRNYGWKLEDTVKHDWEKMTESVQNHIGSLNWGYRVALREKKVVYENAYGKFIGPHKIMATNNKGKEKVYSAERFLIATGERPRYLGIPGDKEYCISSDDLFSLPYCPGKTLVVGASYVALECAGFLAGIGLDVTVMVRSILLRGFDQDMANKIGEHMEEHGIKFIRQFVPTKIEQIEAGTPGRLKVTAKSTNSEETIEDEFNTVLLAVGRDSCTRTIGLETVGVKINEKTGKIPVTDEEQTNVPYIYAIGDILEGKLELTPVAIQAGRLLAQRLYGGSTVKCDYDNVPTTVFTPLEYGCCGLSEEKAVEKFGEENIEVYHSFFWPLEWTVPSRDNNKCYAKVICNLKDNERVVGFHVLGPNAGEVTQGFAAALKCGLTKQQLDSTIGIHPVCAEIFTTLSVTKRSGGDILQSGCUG
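Rat TrxR1 (90 nM in the dispensed reagent) was pre-reduced with 400 uM NADPH for 5 min at room temperature, then incubated with compound for 15 min. After 400 uM selenite was added, NADPH fluorescence (Ex 340/Em 450 nm) was followed for 8 min.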
FBPA coupling cs = qHTS Assay for Inhibitors of Fructose-1,6-bisphosphate Aldolase from Giardia Lamblia: Coupling assay counterscreen; coupling enzyme system counterscreen, AmpLite Red fluorescence; activity change, negative = inhibition, % at 58.2 µM, hits read low; actives 0.67% (n = 290,000); AID 2472, 2010; in the data active means activity change below about -30%
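Compounds tested against the coupling enzymes alone at 57.5 uM final; readout was AmpLite Red fluorescence (525/598 nm) after 20 min at RT.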
TrxR1 substrate = qHTS Assay for Substrates of Mammalian Selenoprotein Thioredoxin Reductase 1 (TrxR1): qHTS; AID 588456, 2011; purified TrxR1 substrate turnover, NADPH consumption readout; Potency, µM (highest dose often 114 µM), for inactives: at the highest dose activity change, negative = substrate turnover; actives 0.01% (n = 390,000); Thioredoxin reductase 1, cytoplasmic (Rattus norvegicus), O89049; further: potency means the concentration at half of the fitted maximal effect; nearly all actives have a fitted effect of over 50% in size
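Rat TrxR1, dispensed at 90 nM, was prereduced with 400 uM NADPH (final) for 5 min at ~22 deg C, then incubated with compound 15 min before 400 uM selenite. A first-read NADPH fluorescence drop versus no-compound background flagged substrates.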
GALK inhibitor = qHTS Assay for Inhibitors of Human Galactokinase (GALK) | P51570 | Purified GALK, Kinase-Glo residual ATP luminescence | Potency, µM (series often up to 57.5 µM), for the others: at the top dose activity change, negative = inhibition, hits mostly inhibitors | actives 0.007% (n = 270,000); further: potency means the concentration at half of the fitted maximal effect
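GALK at 5 nM final was combined with compound, 35 uM ATP and 100 uM galactose in HEPES pH8.0 with MgCl2 and DTT. The reaction ran one hour at room temperature before luminescent ATP detection.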
An asterisk follows results filed as active; u = inconclusive; x = no result shown; [ ] = another dose, or the depositor's remark. Sampled rows, rich in hits. Any-hit rate of the full collection: about 1.5%. Unless noted, the call rests on the fitted dose curve; in most records, active means well fitted curve in the direction sought with a large enough effect; inconclusive means small, poorly fitted or top-dose-only effect, or another doubt; inactive means no such curve, though single readings can be large; an effect the other way counts as inactive or inconclusive. On the % scale 0 is the no-effect control and ±100 the full control effect.

SMILES	USP1-UAF1 inh	rTrxR1 inhibitor	FBPA coupling cs	TrxR1 substrate	GALK inhibitor
C(=C\c1ccnc2ccccc12)/c1ccc2c(c1)OCO2	x	-4.7%	x	4.0%	x
O=S(=O)(Nc1cccc2ccccc12)c1ccc2ccccc2c1	x	6.0%	x	5.3%[0.457 µM]	x
N#Cc1ccc(S(=O)(=O)N2CCN(c3nc(-c4ccccc4)nc4ccccc34)CC2)cc1	x	36.8%	x	5.1%	x
COc1ccc(S(=O)(=O)NCC(c2ccco2)S(=O)(=O)c2ccc(C)cc2)cc1C (stereo not given)	u	11.2µM*	x	0.5%[57.1 µM]	x
CCSc1ncc(Cl)c(C(=O)Nc2sc3c(c2C(=O)OC)CCCC3)n1	x	31.8%	x	3.9%	x
Cc1occc1C(=O)NCc1ccccc1F	-10.8%	10µM*	2.5	8.8%	-0.5%
Cc1ccccc1CN1[C@H](C)[C@H](c2ccccc2)OCCS1(=O)=O	x	26.6%	x	5.9%	x
CC(=O)N1CCn2c3c(c4cc(C)ccc42)CCCC31 (stereo not given)	-3.6%	-0.2%[57.1 µM]	2.1	5.0%[57.1 µM]	3.1%
COc1cc(/C=C/C(=O)OCC(=O)NCc2ccco2)ccc1O	-9.3%	50.1µM*	x	-2.3%	x
Clc1ccc2c(Cl)cc[n+](CCC3CCCCC3)c2c1	x	-24.3%	x	-7.3%	x
N#CC1=C(N)SC(N)=C(C#N)C1c1ccc(C(F)(F)F)cc1	x	x	-24.5	x	2.5%
Cc1ccc(C)n1-c1ccc(C(=O)NCc2ccncc2)cc1	-19.9%	44.7µM*	0.1	0.5%	10.2%
Cc1ccccc1OCC(=O)NCC(=O)OCC(=O)c1ccc(F)cc1	x	-8.7%	x	-1.5%	x
COc1cc(/C=C2/C(=O)N(c3ccccc3)N=C2C)ccc1OS(=O)(=O)c1ccccc1	x	x	-42.0*	x	1.9%
CNc1ccc(C=O)cc1Cl	x	-9.2%	x	-11.3%	x
Cc1cc(C)nc(SC2=CS(=O)(=O)c3ccccc32)n1	-17.4%	-5.8%[57.1 µM]	1.1	12.0%[57.1 µM]	0.5%
CC(=O)Nc1ccc(NC(=O)COC(=O)c2ccccc2OCc2cccc(Br)c2)cc1	x	4.1%	x	-3.9%	x
COC(=O)C1=C(C(=O)OC)[C@]2([C@@H]3CC=CCN[C@@H](Cc4ccccc4)C(=O)N3Cc3ccccc3)C=C[C@H]1O2	u	17.5%	x	-2.2%	x
CN(C)N1C(N)=C(C#N)C(c2cccs2)C2=C1CCCC2=O (stereo not given)	-5.0%	33.9%[57.1 µM]	-18.8	5.3%[57.1 µM]	-1.2%
CC(=O)Nc1ccc(S(=O)(=O)NC2=C(N3CCN(Cc4ccccc4)CC3)C(=O)c3ccccc3C2=O)cc1	u	-19.6%	-43.9*	-17.7%	0.8%
O=C(Nc1ccc(Br)cc1Cl)c1cnn2c1NC(=C1CC1)C=C2C(F)F	x	12.1%	x	3.3%	x
CC(=O)c1c(C)c(C)c2n1CCn1c(C)ccc1-2	-23.3%	25.1µM*	-24.9	0.7%	4.1%
O=S(=O)(c1cccc(NC(=S)Nc2ccc(Br)cc2Cl)c1)N1CCOCC1	-24.5%	17.8µM*	-2.4	5.5%	-1.0%
CCOc1cc(C=C(C#N)C#N)ccc1Oc1ccc([N+](=O)[O-])cn1	-32.5%	10µM*	-6.6	-7.8%	-7.0%
CCN1CCN(C2=C(NS(=O)(=O)c3ccc(C)cc3)C(=O)c3ccccc3C2=O)CC1	u	79.4µM*	x	-1.8%	0.7%
SMILES	USP1-UAF1 inh	rTrxR1 inhibitor	FBPA coupling cs	TrxR1 substrate	GALK inhibitor
Nc1c(C(=O)NCCN2CCOCC2)c2nc3ccccc3nc2n1-c1ccccc1	-16.5%	23.2%	-30.3*	279.3%	0.6%
O=C(COC(=O)C12CC3CC(CC(Cl)(C3)C1)C2)NCc1ccco1	x	14.8%	x	2.4%[0.457 µM]	x
O=C1CN(/N=C\c2ccc([N+](=O)[O-])o2)C(=O)N1	x	x	0.5	x	x
Cc1ccc(C)c(OCc2cc(C(=O)N3CCN(C(=O)c4ccco4)CC3)no2)c1	-4.1%	u	x	-2.3%	2.5%
O=C(/C=C/c1ccco1)Nc1nc(-c2ccccc2)cs1	-10.8%	-10.9%	-1.7	-9.3%	-3.4%
O=C(Oc1ccc2c(=O)c(Cl)coc2c1)c1cccnc1	-3.3%	12.6µM*	0.5	7.3%[57.1 µM]	0.1%
O=C(/C=C/c1ccc(O)cc1)c1ccccc1	-20.0%	-12.7%	0.1	-9.3%	5.6%
Nc1c(C(=O)NCC2CCCO2)sc2nc3c(c(-c4ccco4)c12)CC/C3=C\c1ccco1 (stereo not given)	28.2µM*	14.1µM*	-16.0	-14.0%	3.1%
CCC(c1nnnn1CCOC)N(Cc1cc2cc(C)c(C)cc2[nH]c1=O)CC1CCCO1 (stereo not given)	-16.5%	-22.6%	-4.7	-5.2%	0.6%
CCN(CC)S(=O)(=O)c1ccc2c(c1)NC(=O)C1CCCN21 (stereo not given)	u	u	0.9	2.9%	x
COC(=O)c1ccccc1NC(=O)c1noc2c1CSc1ccccc1-2	6.2%	14.1µM*	x	-4.1%	x
O=C(CC(=O)c1cc(Cl)ccc1O)c1ccccc1	-15.9%	-5.4%	-1.8	3.5%	2.0%
O=C(Nc1nnc(-c2ccccc2)s1)C1CCCN(C(=O)c2ccoc2)C1 (stereo not given)	x	u	x	0.0%	x
NC(=O)N1c2ccccc2C=Cc2ccccc21	u	-4.0%[57.1 µM]	1.9	2.1%[57.1 µM]	-0.9%
Cc1ccc(-c2nc3ccccc3n2C)o1	-0.9%	22.4µM*	1.0	40.4%	10.5%
Oc1ccccc1/C=N/Nc1cc(N2CCCC2)nc(N2CCCC2)n1	25.1µM*	-1.9%	-17.7	-15.5%	-0.3%
O=C(O)c1cccnc1C(=O)O	7.0%	15.5%[57.1 µM]	-63.5*	11.5%[57.1 µM]	x
Cc1ccc(CNC(=O)C2c3ccccc3C(=O)N3CCc4ccccc4C23)o1 (stereo not given)	u	1.78µM*	-3.4	2.8%	2.4%
CC(C)(CC(=O)O)CC(=O)Nc1ccccc1Oc1ccccc1	-16.3%	11.9%	-2.0	3.9%	x
CCCCCCCCCCCCOC(=O)N1CCN(/[N+]([O-])=N/Oc2ccc([N+](=O)[O-])cc2[N+](C)=O)CC1	x	50.1µM*	x	-6.8%[0.457 µM]	x
COc1cccc2c1C(=O)/C(=C\c1ccc(N(C)C)cc1)C2	x	7.2%	x	-3.8%	x
Cc1ccc(OC2C(O)COC2/C=C/C#Cc2ccc(C(C)(C)C)cc2)cc1 (stereo not given)	x	x	-2.9	x	x
CCn1ccc2cc(OC)ccc2c1=S	-11.0%	13.6%[57.1 µM]	-83.0*	6.0%[57.1 µM]	3.8%
O=C(CCN1CCCCC1)c1cccc(Cl)c1	-12.3%	0.355µM*	x	11.7%[57.1 µM]	x
Cc1ccc2[nH]c(=O)c(CN(Cc3ccc4c(c3)OCO4)Cc3nnnn3Cc3ccco3)cc2c1	-26.7%	6.4%[57.1 µM]	0.3	-3.6%[57.1 µM]	0.3%
COc1cccc(OC)c1C(=O)NCC12CC3CC(C1)CC(CNC(=O)c1c(OC)cccc1OC)(C3)C2	-15.5%	20.4%	-3.4	-3.0%	1.0%
